# Bioassay records deposited in PubChem BioAssay by several laboratories.
# An excerpt weighted towards active compounds, which were near 4.2% of everything screened.
# FBA Mtb inh: Mtb fructose-bisphosphate aldolase inhibition; P9WQA3; purified M. tuberculosis FBA, fluorescence read-out; inhibition, % at 1 µM; hit rate 2.3% among 360,000; in the data active = inhibition above about 27%;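 also: 0% = vehicle and 100% = reference inhibitor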
# CCHF vOTU inh: blocks the CCHF virus ovarian tumor domain protease; CCHFV vOTU protease, Pep-AMC fluorescence; inhibition, % at 11.5 µM; hit rate 0.55% among 370,000; AID 651958; also: 0% = vehicle wells with enzyme and 100% = no enzyme wells
# RecA intein inh: Mtb RecA intein splicing inhibition; P9WHJ3; cell-free RecA intein splicing, fluorescence; inhibition, % (concentration not given with the values); hit rate 0.75% among 290,000; AID 2221; in the data active = inhibition above about 30%;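 also: 0% = vehicle wells and 100% = reference inhibitor control wells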
# GDH-TPI counter: counter-screen for M. tuberculosis FBA inhibitors: GDH-TPI coupled enzymes | GDH-TPI coupled enzyme counterscreen, NADH absorbance | inhibition, % at 4.8 µM | hit rate 1.2% among 360,000 | AID 588335;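 also: 0% = DMSO wells and 100% = wells lacking the enzyme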
# * marks the source's active call; other numbers are inactive results; / = no result shown; + = active, no number. Rule as the data show it, unless noted: active = inhibition above about 30%; inactive = the rest.
SMILES,FBA Mtb inh,CCHF vOTU inh,RecA intein inh,GDH-TPI counter
Cc1c(Cl)c([N+](=O)[O-])nn1Cc1ccc(C(=O)N/N=C\c2ccccn2)o1,2,7,/,15
O=C1N/C(=N/S(=O)(=O)c2ccccc2)S/C1=C/c1cccnc1,1,6,0,33*
CC(=O)N(C)c1ccc(NC(=S)NC(=O)/C=C/c2ccco2)cc1,-7,22,0,40*
O=C1OCCN1C(=O)[C@H]1[C@H](c2ccc(F)cc2)C(c2cccc(Cl)c2)=NN1c1ccccc1,26,-40,/,5
NS(=O)(=O)c1ccc(NC(=O)NC2CC(=O)N(c3ccc4c(c3)OCCO4)C2)cc1 (centres undefined),-2,-8,-3,4
COc1ccc([C@H]2CC(=O)C=C(c3cc(C(F)(F)F)cc(C(F)(F)F)c3)C2)cc1,4,2,/,-8
COc1ccc(-c2cc(C(=O)OCC(=O)NC3CC3)c3ccccc3n2)cc1,5,-5,/,5
Cc1cccc(C)c1NC(=O)CNC(=O)c1ccc2nc[nH]c2c1,2,8,2,4
Cc1ccc(NC(=O)CSCC(=O)N(C)CC(=O)Nc2ccccc2C(F)(F)F)cc1,-2,10,/,-6
C/C(=N\NC(=O)c1ccc2c(c1)OCO2)c1ccc(NS(C)(=O)=O)cc1,-4,-9,0,36*
O=C(/C=C/c1ccco1)NC(=S)Nc1ccccn1,1,15,2,40*
O=c1[nH]c(=S)n(C2CC2)c(O)c1/C=N/Nc1ccccc1,-5,22,-9,19
CCOc1ccc2nc(-c3ccccc3)[nH]c2c1,189*,-46,-3,2
C=C1CC[C@@H]2[C@](C)(CO)[C@H](O)CC[C@@]2(C)[C@@H]1C/C=C1/C(=O)OCC1O (some centres undefined),0,5,/,3
Cc1ccc(OCCn2cnc3cc([N+](=O)[O-])ccc3c2=O)cc1,3,-4,-5,0
Cc1cccc(C2=NN(c3ccc(Br)cc3)[C@@H](C(=O)N3CCOC3=O)[C@@H]2c2ccc(F)cc2)c1,42*,-73,-48,11
CCOc1cccc(/C=N/NC(=O)c2cccnc2)c1O,-4,-8,-2,31*
O=C(CN1C(=O)NC2(CCCCC2)C1=O)Oc1ccc2ccc(=O)oc2c1,+,-367,/,14
COC(=O)C1CN(Cc2cn(Cc3ccc(F)cc3)nn2)CCS(=O)(=O)N1Cc1ccc(C)cc1 (centres undefined),/,-6,/,/
COc1ccc(/C=C(/NC(=O)c2ccccc2)C(=O)N2CCCC2)cc1,2,2,1,-3
C[C@@H]1CN([C@H](C)CO)C(=O)CCCn2cc(nn2)CO[C@H]1CN(C)S(=O)(=O)c1ccccc1C#N,-1,10,/,-2
COc1ccc(C(C)=O)cc1CSCc1cc(C(C)=O)ccc1OC,3,3,0,1
Cc1ccc(S(=O)(=O)NC2=NCN(C(C)C)CN2)cc1,2,-5,/,3
COc1ccc(NC(=O)c2cc(C3CCCCN3S(=O)(=O)c3c(C)noc3C)on2)c(C)c1 (centres undefined),0,0,/,5
COc1ccc(-c2nc(-c3ccccc3)c(-c3cc([N+](=O)[O-])ccc3C)[nH]2)cc1O,1,9,18,11
SMILES,FBA Mtb inh,CCHF vOTU inh,RecA intein inh,GDH-TPI counter
Clc1ccc(C=Cc2ccccn2)cc1,-1,3,/,18
COC(=O)C1CN(C2CCCC2)CCS(=O)(=O)N1Cc1cn(Cc2ccc(C)cc2)nn1 (centres undefined),/,-5,/,/
FC(F)(F)c1cccc(Cn2cnc(NC(=S)NCCc3ccccc3)n2)c1,0,8,-1,4
C=CCNC(=O)CSc1nc2sc3c(c2c(=O)n1CCCOC)CCC3,11,5,0,35*
COc1ccc(C2Nc3cc(OC)ccc3-n3cccc32)cc1 (centres undefined),9,-48,-47,34*
COC(=O)[C@]12C[C@H](CC(=O)NCc3ccc(C)o3)C(=O)N(Cc3ccco3)C1=C[C@H](COCc1ccccc1)O[C@@H]2C,/,18,/,/
COC(=O)Cc1c(C)c2ccc(OCc3nn[nH]n3)cc2oc1=O,189*,-58,-1,17
O=C(COc1ccc2c3c(c(=O)oc2c1)CCC3)N1CCCCC1,26,-3,-1,4
Cc1cc(=O)n2[nH]c(-c3ccc(C(C)(C)C)cc3)cc2n1,36*,1,-4,11
COCCN(Cc1nc2ccccc2c(=O)[nH]1)C(=O)COc1ccccc1-c1ccccc1,0,3,/,1
O=C1NC(=Nc2ccccc2)S/C1=C\c1cccnc1,0,-3,9,33*
BrC(/C=N/N1CCN(Cc2ccccc2)CC1)=C/c1ccccc1,0,-8,10,31*
Cn1ccc(/C=N/N=C2/NC(=O)CS2)n1,-1,-12,0,46*
O=C(N/N=C/c1cnc2ccccc2n1)c1cccc(F)c1,-3,0,-3,37*
O=C1OCCN1C(=O)[C@H]1[C@H](c2ccc(F)cc2)C(c2cccc(Cl)c2)=NN1c1ccc(Br)cc1,97*,-144,/,1
